This note sets out measurements from PubChem BioAssay.

The nature of this assay: anti-His antibody binders, primary screen, artefact control for SMM control protein annotation, biochemical, small-molecule microarray, 635 nm fluorescence (AID 1128).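 Further: score merges feature fluorescence with signal-to-noise for each printed compound spot.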 The conditions noted are these: anti-His Alexa647 antibody binding, higher = more signal.
For the compound `CC(C)[C@@H](OCc1ccccc1)[C@H](C)C=NOC[C@@H](O)COCc1ccco1`, the composite z-score was 1.29. The result for `CC(C)(C)N1C(=O)[C@H]2[C@H]3[C@H](O)C=CC(=O)[C@@H]3CC[C@H]2C1=O` reads 0.204. For `CCOC(=O)[C@H](CC(C)C)NC(=O)CCC1CC(OC(=O)NCc2cccc3ccccc23)CC2(CCCC(COC(=O)NCCOC)O2)O1` (stereo partly specified) the value was 0.427; for `Cc1ccc(S(=O)(=O)n2c3ccccc3c3nnc(C(=O)c4ccccc4)nc32)cc1`, -0.252. For `CCN1C(=O)[C@H]2[C@H]3[C@H](O)[C@H](O)CC(=NOC[C@H]4O[C@H](c5ccccc5)C=C[C@@H]4Oc4ccc(OC)cc4)[C@@H]3CC[C@H]2C1=O` the value was -0.157; for `Cc1cc2c(c(=O)o1)[C@@H](O)[C@H]1O[C@H]1C2=O`, 0.432.

`C#CCCCON=C1C[C@@H](O)[C@@H](O)[C@@H]2[C@@H]3C(=O)N(c4cccc(Oc5ccccc5)c4)C(=O)[C@@H]3CC[C@H]12` registered a composite z-score of 0.247. The result for `CC(CCN1CCc2nc(-c3ccccc3)c(-c3ccccc3)cc2C1)=NOC[C@@H](O)[C@H]1O[C@@H]2OC(C)(C)O[C@@H]2[C@H]1O` reads 0.107; that for `CC(CCN1CCc2nc(-c3ccccc3)c(-c3ccccc3)cc2C1)=NOC[C@@H](O)COCc1ccco1`, 0.567; that for `CSCC[C@@H]1NC(=O)CC=C[C@@H](C)COC(=O)[C@@H](C)COC1=O`, -0.888. The result for `CC(=O)Nc1ccc([C@@H]2N[C@H](C(=O)O)CC[C@H]2C)cc1` reads 0.328. The result for `C#CCCCON=C1[C@H]2CCn3c(=O)n(-c4ccccc4)c(=O)n3[C@H]2[C@H](O)[C@@H]2O[C@H]12` reads 0.303; that for `COC(=O)[C@@H]1CC[C@H](C)[C@@H](c2ccc(C)cc2)N1C(=O)c1ccc(C=NOC[C@@H](C)[C@H](OCc2ccccc2)C(C)C)cc1`, 0.336.

For the compound `CCOC(=O)[C@H](Cc1ccccc1)NC(=O)CCC1CC(OC(=O)NCc2cccc3ccccc23)CC2(CCCC(COC(=O)NCCC(C)C)O2)O1` (stereo partly specified), the composite z-score was found to be 0.603.

For `C=CC[C@@H]1C=C[C@H](ON=C2[C@H]3CCn4c(=O)n(-c5ccccc5)c(=O)n4[C@H]3[C@H](O)[C@@H]3O[C@H]23)[C@@H](CO)O1`, the composite z-score was 3.31.

Compound `CCOC(=O)[C@H](CC(C)C)NC(=O)CCC1CC(OC(=O)NCc2cccc3ccccc23)CC2(CCCC(COC(=O)NCCOc3ccccc3)O2)O1` (stereo partly specified) returned a composite z-score of 0.907. The result for `C[C@@H](c1ccccc1)N1C(=O)[C@H]2[C@H]3[C@H](O)[C@H](O)CC(=NOCc4ccccc4)[C@H]3CC[C@H]2C1=O` reads 1.2; that for `CCCNC(=O)OC[C@H]1O[C@H](CCON=C(C)CCN2CCc3nc(CC)c(CC)cc3C2)C=C[C@@H]1Oc1ccc(OC)cc1`, 0.869; that for `CCCNC(=O)OC[C@H]1O[C@H](CCON=C(C)C)C=C[C@@H]1Oc1ccc(OC)cc1`, 1.82. The result for `CC(=O)O[C@H]1C2=CO[C@H](C)[C@H]3[C@H]4C5=C([C@H](O)[C@H]6O[C@H]6C5=O)[C@H](OC4C)[C@@]23C(=O)[C@@H]2O[C@@H]21` (stereo partly specified) reads -0.497.

As to `C=CC[C@@H]1C=C[C@H](ON=C[C@@H](C)[C@H](OCc2ccccc2)C(C)C)[C@@H](CO)O1`, the composite z-score was -0.304. `COC(=O)CC=C[C@@H](C)[C@@H](C=NOC(C)CN1CCCc2nc(C)c(C)cc21)OC` (stereo partly specified) returned a composite z-score of 0.333. For `CC(CCN1CCCCc2nc(C)c(C)cc21)=NOC[C@@H](C)[C@H](OCc1ccccc1)C(C)C` the value was 1.59; for `CON=C(C)CCC(=O)OC[C@H]1O[C@H](c2ccccc2)C=C[C@@H]1Oc1ccc(OC)cc1`, 1.25; for `CON=CC[C@@H]1C=C[C@H](OC(C)=O)[C@@H](COC(C)=O)O1`, 0.0374. For `Cn1c(=O)n2n(c1=O)[C@H]1[C@H](O)[C@@H]3O[C@@H]3C(=O)[C@H]1CC2` the value was -0.0542; for `COc1ccc(COC(=O)NN=C2C[C@@H](O)[C@@H](O)[C@@H]3[C@@H]4C(=O)N(Cc5ccccc5)C(=O)[C@@H]4CC[C@H]23)cc1`, -0.382. `C#CCCCON=C1C[C@@H](O)[C@@H](O)[C@@H]2[C@@H]3C(=O)N(C(C)(C)C)C(=O)[C@@H]3CC[C@@H]12` came in with a composite z-score of -0.331. In turn, `C[C@@H](c1ccccc1)N1C(=O)[C@H]2[C@H]3[C@H](O)[C@H](O)CC(=NO[C@@H]4O[C@H](CO)[C@@H](O)[C@H](O)[C@H]4O)[C@H]3CC[C@H]2C1=O` had a composite z-score of 0.746. `CCOC(=O)CCN1C(=O)[C@H]2[C@H]3[C@H](O)[C@H](O)CC(=NOCc4ccccc4)[C@H]3CC[C@H]2C1=O`: the composite z-score was determined as 0.0669. For `CO[C@H]1COC(=O)[C@@H](C)COC(=O)[C@H](COCc2ccccc2)NC(=O)CC=C[C@H]1C` the value was -1.43; for `COc1cccc([C@H]2Oc3ccc(OC)cc3C(=NO[C@@H]3O[C@H](COC(C)=O)[C@@H](OC(C)=O)[C@H](OC(C)=O)[C@H]3OC(C)=O)[C@@H]2O)c1`, 0.238. In the case of `CCOC(=O)[C@H](CC(C)C)NC(=O)CCC1CC(OC(=O)NCc2ccc3c(c2)OCO3)CC2(CCCC(COC(=O)NCc3cccc(C(F)(F)F)c3)O2)O1` (stereo partly specified), the composite z-score stood at 0.339. `CCN1C(=O)[C@H]2[C@H]3[C@H](O)[C@H](O)CC(=NOCC(C)C)[C@@H]3CC[C@H]2C1=O` displayed a composite z-score of 0.768.

With `COC(=O)[C@H](C)NC(=O)CCC1CC(OC(=O)NCCc2ccc(F)cc2)CC2(CCCC(COC(=O)NCCC(C)C)O2)O1` (stereo partly specified), the composite z-score amounted to 0.959. For the compound `C=CC[C@@H]1C=C[C@H](ON=C(C)CCN2CCc3nc(-c4ccccc4)c(-c4ccccc4)cc3C2)[C@@H](CO)O1`, the composite z-score stood at 0.133.
